According to PubChem BioAssay AID2315 (National Center for Advancing Translational Sciences (NCATS), 2010):
Screen size: about 290,000 compounds; about 27,000 (9.3%) were called active. No stated cut-off is given here; in the data, active means inhibition mostly above about 28% (no sharp cut-off); inactive means mostly below about 43%. This excerpt belongs to a sample that is enriched for actives.

test: A qHTS for Small Molecule Inhibitors of Shiga Toxin; conditions: Vero cells, Shiga toxin protein synthesis inhibition reporter; at 38.7 µM, active compounds read high; further: 0% is about no effect

Row | SMILES | inhibition
1 | CC1CN(C(=O)CCC(=O)NCCCN2CCC(Cc3ccccc3)CC2)c2cc(Cl)ccc2O1 (configuration not stated) | -10.8% (inactive)
2 | O=C(Cn1c(-c2cncs2)nc2ccccc21)NC1CCCC1 | -2.75% (inactive)
3 | COc1cc(OC)c2c(C)cc(=O)oc2c1C(CCN1CCCCC1)c1ccc(N(C)C)cc1 (configuration not stated) | -4.37% (inactive)
4 | O=C(Nc1ccccc1F)c1ccc(Cn2cc(Br)cn2)cc1 | 71.1% (active)
5 | O=C(Nc1ccccc1N1CCN(C(=O)c2ccccc2)CC1)c1ccco1 | 9.04% (inactive)
6 | COc1ccc(C(=O)NC2CC(C)(C)NC(C)(C)C2)cc1OC | 2.67% (inactive)
7 | Cc1ccc(NC(=O)CNCc2ccccn2)cc1S(=O)(=O)N(C)C | 40.8% (inactive)
8 | COC(=O)c1c(NC(=O)C(=O)N2CCCCC2)sc2c1CC(C)(C)OC2 | -9.37% (inactive)
9 | COc1cccc2[nH]c(C(=O)NCCc3ccccc3)cc12 | 67.7% (active)
10 | COc1ccc(NC(=O)c2ccc(OC)cc2)cc1 | 105% (active)
11 | CCC(C)Cn1c(O)cc2nn(-c3nc4ccccc4s3)c(=O)c-2c1C (configuration not stated) | 29.1% (inactive)
12 | CC(C)Cc1nnc(NC(=O)CCc2ccccc2)s1 | 7.6% (inactive)
13 | COc1cc(/C=N/NC(=O)c2ccc(N3CCCC3=O)cc2)ccc1O | 56.5% (active)
14 | COc1ccccc1C(=O)NNC(=O)c1ccc(NC(=O)c2ccccc2)cc1 | -13.9% (inactive)
15 | CC(=O)Nc1ccc(NC(=O)COc2ccc(-c3ccccc3)cc2)cc1 | 10.7% (inactive)
16 | Cc1ccc(NC(=O)CN(C)CC(=O)Nc2cccc(F)c2)cc1[N+](=O)[O-] | 14.5% (inactive)
17 | O=C(Nc1nnc(-c2ccccc2)o1)c1cc(-c2cccs2)nc2ccccc12 | -9.05% (inactive)
18 | COc1cc(CN2CCC(C(N)=O)CC2)ccc1OCc1ccccc1 | 50.5% (active)
19 | O=C(Nc1ccc(Cl)c(Cl)c1)c1ccccc1NC(=O)C1CC=CCC1C(=O)O (configuration not stated) | 59.4% (active)
20 | O=C(O)c1ccc(NC(=O)c2cn(-c3ccccc3)nc2-c2ccc(Cl)cc2)cc1 | 24.5% (inactive)
21 | Cc1ccc(Nc2nc(C)cc(C)c2C(N)=O)cc1 | -8.95% (inactive)

Row | SMILES | inhibition
22 | COc1ccc(N2C(=O)NC(NS(=O)(=O)c3ccc(Cl)cc3)(C(F)(F)F)C2=O)cc1 (configuration not stated) | -3.26% (inactive)
23 | O=C(Cc1ccc(F)cc1)N/N=C/c1ccc2c(c1)OCO2 | 42.2% (inactive)
24 | Cc1ccc(S(=O)(=O)NCCCn2ccnc2)cc1C(=O)NC(C)C | -5.57% (inactive)
25 | CN1C2CCC1CC(NC(=O)c1ccc([N+](=O)[O-])cc1)C2 (configuration not stated) | -5.48% (inactive)
26 | O=C(N/N=C\c1cc(Br)c(Br)o1)C1COc2ccccc2O1 (configuration not stated) | 10.7% (inactive)
27 | CC(Cc1cccs1)NC(=O)c1cccc(Cl)c1 (configuration not stated) | 62% (active)
28 | O=C(NC1=NCCS1)c1ccc(Cl)s1 | 149% (active)
29 | Oc1ccc2ccccc2c1N=Nc1nccs1 | 13.9% (inactive)
30 | NC(=O)c1ccc(Nc2ccc3nonc3c2[N+](=O)[O-])cc1 | -16.8% (inactive)
31 | O=S(=O)(NCCc1ccc(Cl)cc1)c1cccs1 | 10.5% (inactive)
32 | O=C(N/N=C1\CCSC1)c1cc(Cl)ccc1O | 35.8% (active)
33 | CNC(=O)N1c2ccccc2C=Cc2ccccc21 | -6.09% (inactive)
34 | CC(=O)c1ccc(S(=O)(=O)N(C)CCCC(=O)N(C)Cc2ccccc2F)cc1 | -5.36% (inactive)
35 | CCCCC(CC)CNCc1cccn1CCN1CCOCC1 (configuration not stated) | -23.2% (inactive)
36 | COc1ccc(Cc2nnnn2CC(=O)O)cc1 | 18.4% (inactive)
37 | COc1ccccc1N1CCN(c2ncnc3sc(C)c(-c4ccccc4)c23)CC1 | 54.8% (inactive)
38 | CN(C)CCCN(C(=O)COc1ccccc1)c1nc2c(Cl)cccc2s1 | -6.79% (inactive)
39 | COc1cccc(C2CC(c3cccs3)=NN2C(=O)CSC2=NCCS2)c1OC (configuration not stated) | -5.1% (inactive)
40 | COc1cc(SC)ccc1C(=O)N(Cc1ccccc1)c1ccccc1 | -14.7% (inactive)
41 | Nc1nc(SC23CC4CC(CC(C4)C2)C3)ns1 | 1.53% (inactive)
42 | OC(COc1ccc2ccccc2c1)Cn1cncn1 (configuration not stated) | 11% (inactive)

Row | SMILES | inhibition
43 | O=C(Nc1ccc2c(c1)C(=O)OC2)Nc1cccc2ccccc12 | 12.8% (inactive)
44 | Cc1ccc(C(=O)COC(=O)CCN2C(=O)C3C4CCC(C4)C3C2=O)cc1C (configuration not stated) | 34.8% (inactive)
45 | CCCCCCCCC(=O)NCCOc1ccccc1 | -16.7% (inactive)
46 | Cn1c(CN2CCOCC2)nc2cc(NC(=O)c3ccc(Cl)cc3)ccc21 | 69.5% (active)
47 | Cc1ccc(/C=C2\CCn3c2nc2cc(C(=O)O)ccc2c3=O)c(C)c1 | -4.26% (inactive)
48 | CC(C(=O)NC1CCCCC1)N1C(=O)c2cccc3cccc1c23 (configuration not stated) | -6.55% (inactive)
49 | Cc1ccc(-c2nc3ccccc3[nH]c2=O)cc1 | 21.4% (inactive)
50 | O=C(NCc1ccccc1)C1CCN(C(=O)Cc2ccccc2)CC1 | -23.8% (inactive)
51 | CC(=O)c1c(C)[nH]c(C(=O)COC(=O)c2cccc(S(=O)(=O)N(C)c3ccccc3)c2)c1C | 8.98% (inactive)
52 | O=C(CC1NCCNC1=O)Nc1cc(Cl)cc(Cl)c1 (configuration not stated) | -12.8% (inactive)
53 | Cc1ccc2c(cnn2C(=O)CCC(=O)NC2CCCC2)c1 | 1.95% (inactive)
54 | Cc1cc(=O)n2[nH]c(-c3cccc(Cl)c3)cc2n1 | 39.8% (inactive)
55 | CC(C)c1ccc(-c2noc(C3CCCN(S(C)(=O)=O)C3)n2)cc1 (configuration not stated) | 64.2% (active)
56 | CCc1nn(CC(=O)N2CCN(CC)CC2)c(=O)c2cccn12 | -0.821% (inactive)
57 | Cc1cnc(NC(=O)c2ccccn2)s1 | 11.7% (inactive)
58 | CN(c1ccc(O)cc1)c1nc(-c2cccnc2)cs1 | 64.4% (active)
59 | CCOC(=O)c1[nH]c2c(c1-c1ccccc1)C(=O)CC(c1ccc(Cl)cc1)C2 (configuration not stated) | -7.73% (inactive)
60 | Cc1cccc(-n2nc3c(c2NC(=O)c2cc4ccccc4o2)CS(=O)(=O)C3)c1 | -6.86% (inactive)
61 | Cc1nnc(NCCO)c2ccccc12 | 10.4% (inactive)
62 | CSc1nnc(-c2ccc(C(F)(F)F)cn2)o1 | 47.1% (active)
